Measured values from PubChem BioAssay AID588849 (Broad Institute, 2011).
Measured potencies and affinities stand elsewhere. Active and inactive are the calls of the source. The rule behind the calls is not given here.

molecular target: CAAX prenyl protease 2 (Homo sapiens) (UniProt Q9Y256); assay: inhibition of Ras-converting CAAX protease Rce1 – biochemical, yeast membranes, quenched-peptide fluorescence, cherry-pick, dose response (AID 588849); conditions: yeast membrane fractions expressing human Rce1, quenched-peptide fluorescence, 4 h; series mostly up to 10 µM
Sequence (Q9Y256 whole entry, looked up): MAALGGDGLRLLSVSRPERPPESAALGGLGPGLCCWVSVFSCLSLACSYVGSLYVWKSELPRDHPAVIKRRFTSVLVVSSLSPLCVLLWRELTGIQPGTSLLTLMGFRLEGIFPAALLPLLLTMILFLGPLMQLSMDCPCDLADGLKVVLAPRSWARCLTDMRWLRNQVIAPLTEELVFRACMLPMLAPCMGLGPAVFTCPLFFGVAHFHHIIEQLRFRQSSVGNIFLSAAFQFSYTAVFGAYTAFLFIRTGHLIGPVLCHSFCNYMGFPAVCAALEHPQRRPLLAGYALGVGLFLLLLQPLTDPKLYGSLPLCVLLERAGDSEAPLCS

outcome, inactive:
Cc1ccc(-c2nc(Nc3ccc(N4CCOCC4)cc3)c3ccccc3n2)cc1, Cc1ccc(Nc2nc(-c3ccc(S(=O)(=O)N4CCOCC4)cc3)cs2)cc1Cl, COCc1c(Br)c(C)[nH]c(=O)c1C#N, NC(=NCCCCCCN=C(N)/N=C(\N)Nc1ccc(Cl)cc1)/N=C(\N)Nc1ccc(Cl)cc1, CC(C)c1ccc(NC(=O)COc2nncc3ccccc23)cc1, C=CCn1c(SCc2ccc(C#N)cc2)nnc1-c1ccc(C)cc1, COc1cccc(C2CC(c3cccs3)=NN2C(=O)CSc2nc3c(cnn3-c3ccc(F)cc3)c(=O)[nH]2)c1OC (configuration not stated), c1ccc(-c2ccc(-c3cn4c(n3)CCC4)cc2)cc1, CCN(CC)Cc1c(O)ccc2c(=O)c(-c3ccccc3OC)coc12, c1ccc(-n2nnnc2SCc2cn3cccnc3n2)cc1, N=c1c(C(=O)NCc2ccc(F)cc2)cc2c(=O)n3ccccc3nc2n1Cc1cccnc1, COC(C/C=C/[C@H](O)[C@@H](C)OCc1ccccc1)OC, O=C(Nc1ccccc1)n1ccc(-c2ccc(-n3ccnc3)cc2)n1, CC1(c2nnc(-c3cccc(Cl)c3)o2)CC(c2cccc(F)c2)=NO1 (configuration not stated), Nc1nnnn1/N=C/c1cccc(OCc2ccccc2Cl)c1, C[C@@]12CCC=C[C@H]1[C@H](c1ccc(/C=C/c3ccccc3)cc1F)N(Cc1ccccc1)C2=O, O=S(=O)(CC(CN1CCOCC1)N1CCOCC1)c1ccccc1 (configuration not stated)
